In PMC12670160, “A drug-repurposing screen of FDA- and EMA-approved drugs identifies two NF-κB inhibitors active against eumycetoma” (Journal of Antimicrobial Chemotherapy, 2025):
Counter-ions that a name gives are not always drawn. Screen size: about 5,300 compounds; about 130 (2.5%) showed an effect of 50% or more. The sample as a whole holds a higher share of strong results than the screen did. Peptide text beside a SMILES is read from it.

tested on: M. mycetomatis strain mm55; conditions: primary screen, metabolic activity vs growth control; 96 h, 2 µM; inhibitor

| Compound | % viability [%] |
| --- | --- |
| O=C(OOC(=O)c1ccccc1)c1ccccc1 [ONC0003111, benzoyl peroxide] | 80.87 |
| C=Cc1c(C)c2cc3nc(c(CC(=O)O)c4[nH]c(cc5nc(cc1[nH]2)C(C)=C5CC)c(C)c4C(=O)O)C(CCC(=O)O)C3C (centres unmarked) [ONC0000409, chlorophyllin chlorin e6] | 49.9 |
| Cc1cn([C@H]2O[C@@H](CO)[C@H](O)[C@@H]2F)c(=O)[nH]c1=O [ONC0004549, clevudine levovir] | 61.35 |
| NC(=O)c1nc[nH]c1O [ONC0003682, 5hydroxy1himidazole4carboxamide] | 60.3 |
| Nc1nc(=O)n([C@H]2C[C@H](O)[C@@H](CO)O2)cc1F [ONC0004119, 5fluoro2deoxycytidine] | 7.324 |
| CCCCn1c(-c2ccccc2)nc(-c2ccccc2)c1CN(Cc1ccc2c(c1)OCO2)Cc1ccc2c(c1)OCO2 [ONC0002511, ndt9513727] | 38.93 |
| CCOC(=O)Nc1ccc(NCc2ccc(F)cc2)nc1N.O=C(O)/C=C\C(=O)O [ONC0001304, flupirtine maleate] | 68.53 |
| COc1c2ccoc2cc2oc(=O)ccc12 [ONC0003294, bergapten] | 47.96 |
| FC(F)(F)Oc1ccc2[nH]c(-c3ccc(OCCOCCOc4ccc(-c5nc6cc(OC(F)(F)F)ccc6[nH]5)nc4)cn3)nc2c1 [ONC0000980, ai1049] | 83.7 |
| Nc1nc2nn[nH]c2c(=O)[nH]1 [ONC0002792, azaguanine8] | 265.7 |
| O=C(O)c1ccccc1Nc1cccc(OCc2ccc3ccccc3n2)c1 [ONC0001414, sr2640] | 39.31 |
| O=C(O)/C(Cc1ccccc1[N+](=O)[O-])=N/Nc1nc(-c2ccc(Cl)c(Cl)c2)cs1 [ONC0005147, 4egi1] | 73.1 |
| OCCCNc1cc(-c2ccnc(Nc3cccc(Cl)c3)n2)ccn1 [cgp60474] | 9.09 |
| C[C@H]1COC2=C1C(=O)C(=O)c1c2ccc2c1CCCC2(C)C [ONC0001081, cryptotanshinone] | 49.66 |
| CCCC[C@H](NC(C)=O)C(=O)N[C@H]1CC(=O)NCCCC[C@@H](C(=O)O)NC(=O)[C@H](Cc2c[nH]c3ccccc23)NC(=O)[C@H](CCCN=C(N)N)NC(=O)[C@@H](Cc2ccccc2)NC(=O)[C@H](Cc2cnc[nH]2)NC1=O [ONC0002156, bremelanotide acetate] | 73.73 |
| NC[C@@H]1O[C@H](O[C@H]2[C@@H](O)[C@H](O[C@@H]3[C@@H](O)[C@H](N)C[C@H](N)[C@H]3O[C@H]3O[C@H](CO)[C@@H](O)[C@H](O)[C@H]3N)O[C@@H]2CO)[C@H](N)[C@@H](O)[C@@H]1O [ONC0005310, paromomycin] | 134.8 |
| CC1=CC(=C(c2ccc(N)cc2)c2ccc(N)cc2)C=CC1=N [ONC0002809, basic fuchsin] | 79.53 |
| C=C1NCC[C@@H](C(=O)O)N1 [ONC0005375, ectoinezwitterion] | 125.4 |
| COc1ccc(/C=C/CCCCOc2ccc(C(=O)c3cccc(C(=O)O)c3)cc2CCC(=O)O)cc1 [ONC0003815, ly223982] | 21.75 |

| Compound | % viability [%] |
| --- | --- |
| FCc1ccc(OCCOc2ccc(Cl)cc2Cl)c(Cl)n1 [ONC0000095, cym50260] | 81.52 |
| C[C@@H]1CC2C3CCC4=CC(=O)C=C[C@]4(C)[C@@]3(F)[C@@H](O)C[C@]2(C)[C@@]1(O)C(=O)CO (some centres unmarked) [ONC0000416, dexamethasone] | 62.67 |
| CN(C)[C@@H]1C(=O)C(C(N)=O)C(=O)[C@@]2(O)C(=O)C3C(=O)c4c(O)ccc(Cl)c4[C@@H](O)[C@H]3C[C@@H]12 (some centres unmarked) [ONC0000432, demeclocycline hydrochloride] | 77.24 |
| COc1ccc(NS(=O)(=O)c2sc3ccc(Cl)cc3c2C)cc1N1CCNCC1 [ONC0005236, sb 271046] | 123.6 |
| COC(=O)C1=C(C)NC(C)=C(C(=O)O[C@@H]2CCCN(Cc3ccccc3)C2)[C@@H]1c1cccc([N+](=O)[O-])c1 (racemic) [ONC0004618, benidipine hydrochloride] | 66.69 |
| OCC(O)COc1ccc(Cl)cc1 (centres unmarked) [ONC0002159, chlorphenesin] | 67.41 |
| O=C1Nc2c(ccc(Cl)c2Cl)C1=NO [ONC0002536, ns309] | 65.12 |
| N#Cc1ccc(N2NC3=C(CCc4cc(C(=O)O)ccc43)[C@@H]2C2CCCC2)cc1Cl [ONC0002131, pf03882845] | 78.15 |
| CNc1nc(-c2ccc3c(N)n[nH]c3c2)cc(N2C[C@@H](C(=O)NC3CCCCC3)CC[C@H]2C)n1 [ONC0002484, gsk2334470] | 37.41 |
| NS(=O)(=O)OC[C@@H]1C[C@@H](n2ccc3c(N[C@H]4CCc5ccccc54)ncnc32)C[C@@H]1O [ONC0001277, pevonedistat hydrochloride] | 68.15 |
| CCCCCC(O)c1cccc(OCc2ccc3ccccc3n2)c1 (centres unmarked) [ONC0005481, rev5901 l655238] | 92.78 |
| NS(=O)(=O)NCCNc1nonc1C(=NO)Nc1ccc(F)c(Br)c1 [ONC0005250, epacadostat incb024360] | 130.3 |
| C[C@@H](O)[C@H](N)C(=O)N1CCC[C@H]1C(=O)N1CCC[C@H]1C(=O)N[C@H](C(N)=O)[C@@H](C)O [ONC0002215, rapastinel trifluoroacetate] (H-TPPT-NH2) | 53.54 |
| CCOc1nc2cccc(C(=O)OC(C)OC(=O)OC3CCCCC3)c2n1Cc1ccc(-c2ccccc2-c2nnn[nH]2)cc1 (stereo not drawn) [ONC0004302, candesartan cilextil] | 98.1 |
| C[C@]12CC[C@@H]3c4ccc(O)cc4CC[C@H]3[C@@H]1CC[C@@H]2OC(=O)CCC1CCCC1 [ONC0000738, estradiol cypionate] | 84.11 |
| CC(C)CCN1c2nc(Nc3cc(F)c(O)c(F)c3)ncc2N(C)C(=O)C1C (centres unmarked) [ONC0004496, bid1870] | 46.32 |
| CO/N=C(/C(=O)NC1C(=O)N2C(C(=O)O)=C(C[N+]3(C)CCCC3)CSC12)c1csc(N)n1 (centres unmarked) [ONC0000506, cefepime hydrochloride] | 66.95 |
| CCCCCCCCc1ccc(CCC(N)(CO)CO)cc1 [ONC0005159, fingolimod fty720 hcl] | 130.1 |
| CC(=O)N[C@@H](CS)C(=O)O [ONC0000337, acetylcysteine] | 67.99 |
